These results are taken from PubChem BioAssay (EPA / NIEHS).

Where “and” joins values, the source holds several entries; their conditions need not be identical. Equal values may be shown once. Records with an inconclusive call do not appear. Some compounds were tested as several samples or in several runs, with calls that do not always agree. Calls of active or inactive are those of the source. The calls were made as follows, unless noted: active = hit-call score of the fitted dose curve at least 0.9, where 1 is the maximum; inconclusive = response in the unintended direction; inactive = score below 0.9.

Experiment [1] in a line: Tanguay_ZF_120hpf_JAW_legacy: (Legacy) Oregon State University Tanguay Lab 120 Hour Post-fertilization zebrafish Assay for Jaw Malformation (AID 2283638).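 As to AC50: active means more embryos with jaw malformation than DMSO controls.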 The essentials: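 Dechorionated Tropical 5D wild-type zebrafish embryos, one per well, exposed statically from 6 hpf to 120 hpf at 28C in 0.64% DMSO. Jaw malformation was scored by brightfield microscopy as present or absent. It was not scored in dead embryos.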

Experiment [2] is described as follows: Tanguay_ZF_120hpf_OTIC_legacy: (Legacy) Oregon State University Tanguay Lab 120 Hour Post-fertilization zebrafish Assay for Otic Vesicle Malformation (AID 2283639). The essentials: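 Wild-type zebrafish larvae, whole-embryo exposure from early stage to 120 hpf at 28C. Binary brightfield scoring of otic vesicle morphology, fitted in the positive direction against the DMSO baseline.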

Experiment [3] in a line: Tanguay_ZF_120hpf_PE_legacy: (Legacy) Oregon State University Tanguay Lab 120 Hour Post-fertilization zebrafish Assay for Pericardial Edema (AID 2283640).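 As to AC50: potency for increased incidence of pericardial edema versus DMSO baseline.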 A digest of the protocol: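 Tropical 5D wild-type zebrafish embryos were statically exposed until 120 hpf at 28C, with 0.64% DMSO final. Pericardial edema was scored by brightfield as present or absent; endpoints were not scored in dead embryos.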

A short description of experiment [4]: Tanguay_ZF_120hpf_BRAI_legacy: (Legacy) Oregon State University Tanguay Lab 120 Hour Post-fertilization zebrafish Assay for Brain Malformation (AID 2283641). The essentials:
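Tropical 5D wild-type zebrafish embryos exposed statically until 120 hpf at 28C, 0.64% DMSO final, sealed and dark. Brain malformation scored present/absent by brightfield at 120 hpf; dead embryos excluded. Trimethyltin chloride 5uM positive control.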

The nature of experiment [5]: Tanguay_ZF_120hpf_SOMI_legacy: (Legacy) Oregon State University Tanguay Lab 120 Hour Post-fertilization zebrafish Assay for Somite Malformation (AID 2283647). The essentials:
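Dechorionated Tropical 5D wild-type zebrafish embryos, one per well from 6 hpf, statically exposed at 28C to 120 hpf in 0.64% DMSO; somite malformation scored present/absent by brightfield; trimethyltin 5 uM positive control; dead embryos not scored.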

A short description of experiment [6]: Tanguay_ZF_120hpf_PFIN_legacy: (Legacy) Oregon State University Tanguay Lab 120 Hour Post-fertilization zebrafish Assay for Pectoral Fin Malformation (AID 2283648).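 Also: each larva judged yes or no for fin defect by brightfield with dead larvae skipped.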 The essentials: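 Binary pectoral fin malformation call at 120 hpf by brightfield microscopy; 5D wild-type zebrafish, chorion removed at 4 hpf, one embryo per well from 6 hpf, static exposure at 28C; DMSO (0.64% final) as baseline.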

Experiment [7] can be described thus: Tanguay_ZF_120hpf_CFIN_legacy: (Legacy) Oregon State University Tanguay Lab 120 Hour Post-fertilization zebrafish Assay for Caudal Fin Malformation (AID 2283649). The essentials:
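Dechorionated Tropical 5D wild-type embryos, one per well from 6 hpf, static exposure to 120 hpf at 28C in 0.64% DMSO. Caudal fin malformation scored by brightfield as present/absent; not scored in dead embryos.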

Experiment [8] is described as follows: Tanguay_ZF_120hpf_PIG_legacy: (Legacy) Oregon State University Tanguay Lab 120 Hour Post-fertilization zebrafish Assay for Pigmentation Malformation (AID 2283650). A digest of the protocol:
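Brightfield scoring of pigmentation malformation at 120 hpf, recorded as binary present/absent per larva. Exposure: dechorionated 5D wild-type embryos, one per well, static from 6 hpf at 28C, final DMSO 0.64% (vol/vol). Dead embryos not scored.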

Experiment [9] is described as follows: Tanguay_ZF_120hpf_CIRC_legacy: (Legacy) Oregon State University Tanguay Lab 120 Hour Post-fertilization zebrafish Assay for Circulatory Malformation (AID 2283651). A digest of the protocol:
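Binary circulatory-malformation call at 120 hpf via brightfield imaging, relative to DMSO controls. Embryos (5D strain, chorion removed) received static, light-shielded exposure at 28C.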

Experiment [10] can be described thus: Tanguay_ZF_120hpf_SWIM_legacy: (Legacy) Oregon State University Tanguay Lab 120 Hour Post-fertilization zebrafish Assay for Swim Bladder Malformation (AID 2283654).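 Also: swim bladder malformation in each larva scored yes or no under brightfield.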 The essentials:
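Tropical 5D embryos dechorionated at 4 hpf; 1 embryo/well from 6 hpf; static, sealed, dark exposure at 28C until 120 hpf; final DMSO 0.64%; 5uM trimethyltin chloride positive control; swim bladder defect recorded yes/no; dead embryos not scored.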

Experiment [11] can be described thus: Tanguay_ZF_120hpf_TRUN_legacy: (Legacy) Oregon State University Tanguay Lab 120 Hour Post-fertilization zebrafish Assay for Truncated Body (AID 2283655). The essentials: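 Dechorionated Tropical 5D wild-type embryos placed singly from 6 hpf and statically exposed to 120 hpf at 28C, final DMSO 0.64%. Truncated body scored as present/absent by brightfield; not scored in dead embryos.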

Experiment [12] is described as follows: Tanguay_ZF_120hpf_NC_legacy: (Legacy) Oregon State University Tanguay Lab 120 Hour Post-fertilization zebrafish Assay for Notochord and Tail Malformation (AID 2283656). The essentials: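 Binary notochord-distortion calls, made by brightfield inspection, form the read-out; activity is fitted in the positive direction against DMSO. Exposure ran statically from 6 to 120 hpf at 28C with 0.64% DMSO.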

Read-out in experiment [13]: ABC Transporter (ABCB1), ABCB1 (gene 5243)
In words: CLD_ABCB1_6hr: CellzDirect (CLD) Gene Expression Assay for ABC Transporter (ABCB1) at 6 hours (AID 2283659).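 Also: hits raise ABCB1 transcript above the DMSO vehicle baseline.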 A digest of the protocol: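 ABCB1 transcript measured by quantitative nuclease protection assay, chemiluminescent read-out, 6 h after dosing human hepatocyte cultures (0.2% DMSO vehicle, daily redosing). Activity fitted as increase over DMSO baseline; cytotoxicity flagged by phase-contrast morphology.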

Read-out in experiment [14]: Broad substrate specificity ATP-binding cassette transporter ABCG2 (Homo sapiens) (UniProt Q9UNQ0)
Briefly: CLD_ABCG2_6hr: CellzDirect (CLD) Gene Expression Assay for ABC Transporter (ABCG2) at 6 hours (AID 2283660). The essentials:
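ABCG2 mRNA induction measured by qNPA chemiluminescence in human primary hepatocyte cultures, 6 h post-dose. Chemicals tested at several concentrations against a 0.2% DMSO vehicle; positive-direction fit relative to DMSO.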

Read-out in experiment [15]: xenobiotic metabolism (CYP1A1), CYP1A1 (gene 1543)
Briefly: CLD_CYP1A1_6hr: CellzDirect (CLD) Gene Expression Assay for xenobiotic metabolism (CYP1A1) at 6 hours (AID 2283661).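 As to AC50: potency for transcript induction above DMSO vehicle baseline.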 The essentials:
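Read-out 6 h post-dose: qNPA chemiluminescent quantitation of transcript induction against 0.2% DMSO. Cells were cultured primary human hepatocytes from two separate donor preparations; phase-contrast morphology annotated apparent cytotoxicity.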

The nature of experiment [16]: Tanguay_ZF_120hpf_SNOU_legacy: (Legacy) Oregon State University Tanguay Lab 120 Hour Post-fertilization zebrafish Assay for Snout Malformation (AID 2283637). The essentials:
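Binary brightfield scoring of snout malformation at 120 hpf. Dechorionated 5D wild-type embryos, one per well, static exposure from 6 hpf at 28C, sealed and dark; final DMSO 0.64% (vol/vol), DMSO as baseline; 5uM trimethyltin chloride positive control.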

Read-out in experiment [17]: solute carrier (SLC22A6), SLC22A6 (gene 9356)
In words: LTEA_HepaRG_SLC22A6: Life Technologies and Expression Analysis (LTEA) Assay for solute carrier (SLC22A6) using HepaRG (AID 2283653; active = hit-call score of the fitted dose curve at least 0.9, where 1 is the maximum; inactive = score below 0.9). The note with it: mRNA level, 48 h; actives raise or lower the signal. A digest of the protocol: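 Differentiated HepaRG cells exposed 48 h in serum-free induction medium to 8 half-log concentrations, top 100 uM, in 0.5% DMSO; SLC22A6 mRNA by Fluidigm qRT-PCR normalized to ACTB, GAPDH, POLR2A, fitted bidirectionally versus DMSO.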

Read-out in experiment [18]: solute carrier (SLC10A1), SLC10A1 (gene 6554)
In words: LTEA_HepaRG_SLC10A1: Life Technologies and Expression Analysis (LTEA) Assay for solute carrier (SLC10A1) using HepaRG (AID 2283657; active = hit-call score of the fitted dose curve at least 0.9, where 1 is the maximum; inactive = score below 0.9). The note with it: mRNA level, 48 h; actives raise or lower the signal. The essentials:
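HepaRG, 48 h exposure, 8-pt half-log curve from 100 uM in 0.5% DMSO, duplicates. Read-out: TaqMan qRT-PCR of SLC10A1 mRNA, normalized to three housekeeping genes. Gain/loss fit vs DMSO baseline.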

Read-out in experiment [19]: matrix metalloproteinase-1 (MMP1), MMP1 (gene 4312)
Briefly: LTEA_HepaRG_MMP1: Life Technologies and Expression Analysis (LTEA) Assay for matrix metalloproteinase-1 (MMP1) using HepaRG (AID 2283658; active = hit-call score of the fitted dose curve at least 0.9, where 1 is the maximum; inactive = score below 0.9). The note with it: mRNA level, 48 h; actives raise or lower the signal. The essentials:
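Differentiated human HepaRG cells, 48 h post-plating in serum-free induction medium, were exposed 48 h to eight half-log concentrations topping at 100 uM in 0.5% DMSO, duplicate. MMP1 mRNA measured by Fluidigm TaqMan qRT-PCR, normalized to ACTB, GAPDH, POLR2A; bidirectional fits versus DMSO.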

Sequence of Broad substrate specificity ATP-binding cassette transporter ABCG2 (Homo sapiens) (Q9UNQ0 whole entry, looked up): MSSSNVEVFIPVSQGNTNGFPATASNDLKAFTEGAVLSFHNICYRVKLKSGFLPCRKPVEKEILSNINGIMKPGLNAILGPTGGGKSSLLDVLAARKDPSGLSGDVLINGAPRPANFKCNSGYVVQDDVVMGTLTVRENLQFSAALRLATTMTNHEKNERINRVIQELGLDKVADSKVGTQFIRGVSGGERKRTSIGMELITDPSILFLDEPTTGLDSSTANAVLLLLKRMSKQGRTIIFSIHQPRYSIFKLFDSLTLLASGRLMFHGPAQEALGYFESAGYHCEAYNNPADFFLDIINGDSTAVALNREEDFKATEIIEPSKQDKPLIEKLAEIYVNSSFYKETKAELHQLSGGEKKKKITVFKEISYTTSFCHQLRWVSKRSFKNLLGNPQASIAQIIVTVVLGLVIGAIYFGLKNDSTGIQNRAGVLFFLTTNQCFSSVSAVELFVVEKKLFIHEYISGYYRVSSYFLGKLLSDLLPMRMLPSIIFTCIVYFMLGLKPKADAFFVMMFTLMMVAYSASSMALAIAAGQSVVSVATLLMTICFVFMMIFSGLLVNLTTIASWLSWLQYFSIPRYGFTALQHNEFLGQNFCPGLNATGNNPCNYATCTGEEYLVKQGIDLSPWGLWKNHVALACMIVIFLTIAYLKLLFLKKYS

Regarding `COC(=O)C(C)Oc1ccc(Oc2ccc(Cl)cc2Cl)cc1` (centres undefined), the molecule was classed as inactive in experiment [1], in experiment [2], in experiment [3], in experiment [4], in experiment [5] and in [6]. Besides, the molecule was called inactive in experiment [7], in [8], in [9], in experiment [10], in experiment [11] and in experiment [12]. The result in [13] and in experiment [14] was inactive. Moreover, the AC50 in experiment [15] is 3.97 µM (active) and 4.59 µM (active).

For the molecule `CC(C)(C)c1ccc(CSc2cnn(C(C)(C)C)c(=O)c2Cl)cc1`, the result in experiment [16], in experiment [1], in experiment [2], in [3], in experiment [4] and in experiment [6] was inactive. Moreover, the result in experiment [7], in experiment [9], in experiment [10], in experiment [11], in experiment [12] and in [14] was inactive.

For `CO/C=C(/C(=O)OC)c1ccccc1Oc1cc(Oc2ccccc2C#N)ncn1`, the outcome in experiment [1], in [2], in [3], in experiment [4], in [5] and in experiment [6] was inactive. In addition, the result in experiment [7], in experiment [8], in experiment [9], in experiment [17], in [10] and in [11] was inactive. The call in experiment [12], in [19], in experiment [13] and in experiment [14] was inactive. Besides, the AC50 was 5.47 µM (active) in experiment [3] and 78.6 µM (active) in [18].

For `CCCC1COC(Cn2cncn2)(c2ccc(Cl)cc2Cl)O1` (centres undefined), the AC50 in experiment [1] is 25.2 µM (active); in experiment [3], 30.4 µM (active); in experiment [4] it was 30.2 µM (active); in experiment [15] it was 6.32 µM (active). In addition, the call in [2], in [5], in [6], in [7], in experiment [8] and in experiment [9] was inactive. Moreover, the result in experiment [10], in [11], in experiment [12] and in experiment [13] was inactive.

On to `CCCCNC(=O)OCC#CI`, for which the result in experiment [1], in experiment [2], in [3], in experiment [4], in experiment [5] and in experiment [6] was inactive. Moreover, the result in experiment [7], in experiment [8], in experiment [9], in experiment [10], in experiment [11] and in experiment [12] was inactive. The call in experiment [13], in experiment [14] and in experiment [15] was inactive. For the same molecule, in experiment [15], the AC50 was 0.851 µM (active).

For `O=C(O)c1nc(Cl)ccc1Cl`, the molecule was called inactive in experiment [1], in experiment [2], in [3], in experiment [4], in experiment [5] and in experiment [6]. In addition, the call in experiment [7], in experiment [8], in experiment [9], in experiment [10], in experiment [11] and in experiment [12] was inactive. For the same molecule, the result in [15] was inactive. In experiment [15], the AC50 is 4.04 µM (active).

Broadly, the AC50 is the concentration at which the activity in the assay is half-maximal.
